Screens: PubChem BioAssay, National Center for Advancing Translational Sciences (NCATS)
POLK inh – DNA polymerase kappa (human) inhibition; Q9UBT6; AID 588579; 400,000 compounds, 0.53% hits; Potency, µM (highest dose often 107 µM), for the others: top-dose activity, negative = inhibition, most hits filed as inhibitors; purified Pol kappa, fluorescent DNA synthesis assay, 10 min; note: potency is the fitted concentration of half-maximal effect; % is set by controls: 0 for no effect and ±100 for the full control effect
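Kinetic fluorescence readout at 0 and 10 min followed reaction start with substrate at 50 nM final. Beforehand, enzyme (10 nM Pol kappa) stood 15 min with compound at room temperature; buffer-only wells were negative controls.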
Pol beta inh – blocks human DNA polymerase beta activity | Potency, µM (highest dose often 114 µM), inactives show top-dose activity change, negative = inhibition, hits mostly inhibitors | Pol beta primer extension/strand displacement, fluorescence kinetic | AID 485314 | 340,000 compounds, 1.3% hits; note: potency is the fitted concentration of half-maximal effect; % is set by controls: 0 for no effect and ±100 for the full control effect
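Homogeneous kinetic assay of primer extension and strand displacement by 10 nM Pol beta, preincubated 15 min at room temperature with compound before 50 nM substrate (final) was added. Read at 0 and 10 min; four-parameter Hill fit.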
POLH inh – DNA polymerase eta (human) inhibition | Q9Y253 | recombinant Pol eta, fluorescent DNA replication assay | 390,000 compounds, 1.2% hits | Potency, µM (highest dose often 114 µM), inactives show top-dose activity change, negative = inhibition, hits mostly inhibitors; note: potency is the fitted concentration of half-maximal effect; % is set by controls: 0 for no effect and ±100 for the full control effect
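Pol eta at 10 nM preincubated with compounds 15 min at room temperature; reaction started with fluorescent substrate (50 nM final) and read kinetically at 0 and 10 min.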
PI5P4Ka inh – PI5P4K alpha (human) kinase inhibition; P48426; PI5P4Kalpha enzyme, ADP-Glo luminescence, 60 min; stronger effect = lower value; max response, %; 330,000 compounds, 1.2% hits; AID 652105; active = max response of -50% or lower; inconclusive = between -30% and -50%; inactive = -30% or higher; note: value at the top dose of about 77 µM; % is set by controls: 0 for no effect and ±100 for the full control effect
Target sequence (P48426 whole entry, looked up): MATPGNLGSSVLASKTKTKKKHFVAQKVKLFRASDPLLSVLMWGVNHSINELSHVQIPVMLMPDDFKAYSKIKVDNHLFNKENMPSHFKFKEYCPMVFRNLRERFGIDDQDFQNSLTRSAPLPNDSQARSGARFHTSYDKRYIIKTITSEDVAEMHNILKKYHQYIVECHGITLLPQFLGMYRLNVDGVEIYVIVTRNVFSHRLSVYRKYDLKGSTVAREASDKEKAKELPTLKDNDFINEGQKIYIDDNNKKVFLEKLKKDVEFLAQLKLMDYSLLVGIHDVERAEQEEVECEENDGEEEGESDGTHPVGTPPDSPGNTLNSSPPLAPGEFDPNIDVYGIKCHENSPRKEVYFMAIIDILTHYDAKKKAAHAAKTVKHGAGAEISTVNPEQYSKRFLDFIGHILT
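PI5P4Kalpha ADP-Glo assay; 5 microM ATP final; 60 min RT reaction; HEPES pH 7.4/EGTA/CHAPS, 5% DMSO; controls lacking substrate or enzyme; luminescent end-point.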
POLI inh – blocks human DNA polymerase iota activity. Pol iota fluorescent replication assay, 10 min. 390,000 compounds, 1% hits. Potency, µM (highest dose often 115 µM), for the others: top-dose activity, negative = inhibition, most hits filed as inhibitors. Q9UNA4; note: potency is the fitted concentration of half-maximal effect
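Fluorescent replication assay read twice, at 0 min and 10 min after adding 50 nM (final) substrate. Enzyme (10 nM) and compounds were first incubated 15 min at room temperature; enzyme-free buffer wells were negative controls.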
12-LOX inh – ALOX12 (human) lipoxygenase inhibition; P18054; purified 12hLO, xylenol orange hydroperoxide absorbance; Potency, µM (highest dose often 108 µM), without a hit: at the highest dose activity change, negative = inhibition, most hits filed as inhibitors; 580,000 compounds, 1.1% hits; AID 1671190; note: potency is the fitted concentration of half-maximal effect; % is set by controls: 0 for no effect and ±100 for the full control effect
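Hydroperoxide product was detected by ferrous iron/xylenol orange as the 573 to 405 nm absorbance ratio. Arachidonic acid at 40 uM (final) was turned over for 30 min at room temperature by 150 nM human 12hLO, pH 7.0 Hepes buffer, after 15 min compound preincubation.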
* = called active by the depositor; u = inconclusive; x = not tested or not shown; ! = a repeat was not active; [ ] = another dose, or the depositor's remark. Only some compounds are listed: those with a hit (about 2.9% of all), similar ones and a draw of the others. Unless noted, calls come from the whole dose curve; as a rule, active = well fitted inhibition curve with a large enough effect; inconclusive = small, poorly fitted or top-dose-only effect, or another doubt; inactive = no such curve, though single readings can be large or run the other way.

SMILES | POLK inh | Pol beta inh | POLH inh | PI5P4Ka inh | POLI inh | 12-LOX inh
O=C(CCCCCNC(=S)Nc1ccc(Cl)cc1)C[N+](=O)[O-] | 0.8% | 10.7% | -17.9% | -18.0 | 12.3% | u
CC[n+]1c(/C=C/N(C)c2ccccc2)n(-c2ccccc2)c2ccc(-c3nc4ccccc4s3)cc21 | 21.2µM* | -20.3% | u | u | 136.1% | x
Cc1ccc(SCCNC(=S)Nc2ccccc2)cc1 | -8.9% | -9.9% | -19.8% | 5.0 | 3.4% | u
COc1ccccc1C1C(C(=O)c2ccco2)=C(O)C(=O)N1c1cc(C)on1 (configuration not stated) | -17.1% | -14.3% | -19.6% | 0.3 | 8.5% | u
CCOC(=O)C1=C(CSc2nc3c(cc2C#N)CN(C)CC3)OC(N)=C(C#N)C1c1ccncc1 (configuration not stated) | u | u | u | -10.5 | 31.6µM* | -11.5%
CCNc1cc(C(=O)N2CCOCC2)c2ccccc2n1 | x | x | x | x | x | 29.1%
CC(C)(C)c1ccc(C(=O)NCCCCCCNC(=O)c2ccc(C(C)(C)C)cc2)cc1 | x | x | x | x | x | -27.1%
CC1CCN(C(=O)C[C@@H]2c3nc(NC(=O)c4cccc(F)c4)sc3C[C@@H]3[C@](C)(CO)[C@H](O)CC[C@]32C)CC1 | x | x | x | x | x | -3.4%
CC(C(=O)Nc1ccc(F)cc1Cl)N1CCN(c2ccc(O)cc2)CC1 (configuration not stated) | x | x | x | x | x | 39.8µM*
COCCCNC(=O)/C(C#N)=C/c1c(C)[nH]c2ccccc12 | x | x | x | x | x | 39.8µM*
COc1ccc(NC(=O)c2cccs2)cc1 | -5.8% | -3.0% | -7.6% | 1.5 | -31.5% | -3.4%
C#CCNC(=O)c1ccc2c(c1)NC(=O)CS2 | x | x | x | x | x | -22.8%
O=C(c1ccc(Cl)cc1)C(CN1CCCCC1)c1ccccc1 (configuration not stated) | -10.1% | 13.6% | u | 3.3 | 7.08µM* | u
Cc1ccc(N=C2NN=C(c3cc(C)n(CC4CCCO4)c3C)CS2)cc1C (configuration not stated) | x | x | x | x | x | 35.5µM*
CCCCCC(C)O (configuration not stated) | x | x | x | x | x | 0.4%[176 µM]
CC(C)=NNC(=O)c1ccc(Cl)cc1 | x | x | x | x | x | 43.7%
CN1CCc2c(sc(NC(=O)c3cc4cc([N+](=O)[O-])ccc4s3)c2C(N)=O)C1 | x | 22.4µM* | x | x | x | x
O=C(O)Cc1sc(Nc2cccc3ccccc23)nc1-c1ccccc1 | -5.9% | x | 2.2% | 2.4 | -0.6% | u
O=C(Nc1ccccc1)c1nnsc1S(=O)c1ccc(Cl)cc1 (configuration not stated) | -9.1% | 0.6% | 8.6% | 6.3 | u | 14.1µM*
Cc1coc2cc3oc(=O)c(CC(=O)N(C)CC(=O)O)c(C)c3cc12 | 5.7% | 12.4% | -17.7% | 4.5 | 7.1% | u
CCc1nnc(NS(=O)(=O)c2ccc(N3C(=O)C4CC=C(Cl)CC4C3=O)cc2)s1 (configuration not stated) | -17.4% | 26.8% | 44.7µM* | 7.1 | u | -11.2%
Cc1cc(C)cc(NC(=S)NCc2ccc3[nH]c4c(c3c2)CCCC4)c1 | -10.0% | -11.5% | -12.2% | 0.6 | -11.0% | 39.8µM*
CC(=O)N1Cc2ccccc2CC2(CCCN2C)C1 (configuration not stated) | x | x | x | x | x | 8.1%[12.5 µM]
Cc1cccc(C(=O)Nc2ccc(C(=O)N/N=C/c3ccc4c(c3)OCO4)cc2)c1 | -1.7% | 35.5µM* | -8.6% | -13.7 | 0.9% | u
Cc1ccc(S(=O)(=O)N2CCCCC2)cc1NC(=O)Cn1cnnn1 | -5.7% | 10.9% | -4.0% | 5.0 | 25.7% | -19.8%
SMILES | POLK inh | Pol beta inh | POLH inh | PI5P4Ka inh | POLI inh | 12-LOX inh
N#C/C(=C/c1ccc(-c2cccc([N+](=O)[O-])c2)o1)C(=O)Nc1nc(-c2cccs2)cs1 | -36.2% | x | -0.7% | -61.7* | u | 0.0%
Cc1oc2c(cc(NS(=O)(=O)c3ccc(Cl)cc3)c3ccccc32)c1C(=O)O | -40.5% | 19.9% | 50.1µM* | -28.0 | 46.1% | 39.8µM*
CCOC(=O)c1sc(N2C(=O)C(O)=C(C(=O)c3ccco3)C2c2ccc([N+](=O)[O-])cc2)nc1C (configuration not stated) | -4.4% | x | u | -80.4* | 2.3% | 28.2µM*
CCOC(=O)Cn1c(CCC(=O)O)ccc1-c1ccc(F)cc1 | -5.9% | 2.2% | -1.3% | 1.3 | -27.9% | -27.8%
C=CCNC(=O)C(=O)NCc1cccc(OC)c1 | x | x | x | x | x | 4.4%
Cc1ccc(/C=N/Nc2ccc(S(=O)(=O)Nc3ccccc3C(=O)O)cc2[N+](=O)[O-])o1 | x | x | x | x | x | 14.1µM*
CCCCCCn1c(SCCCCC)nc2c1c(=O)[nH]c(=O)n2C | x | x | x | x | x | -7.7%
O=c1c2c(nc3cc(-c4ccc(F)cc4)[nH]n13)CCCC2 | -21.2% | 17.8µM* | u | -13.2 | u | 0.0%
COc1cccc(-c2nc(C)c(C(=O)NCc3ccncc3)s2)c1 | x | x | x | x | x | -4.7%
O=C(CCSc1ccc(F)cc1)NCc1cccc(Cl)c1 | x | x | x | x | x | -21.8%
COc1ccc(CN2C(=O)[C@@H]3C[C@@H](CN3Cc3ccccc3C)Oc3ccccc32)cc1 | x | x | x | x | x | -1.6%[176 µM]
Cc1ccc2c(CSc3nnc(NCC(C)C)s3)cc(=O)oc2c1 | x | x | x | x | x | 17.8µM*
COc1ccc(/C=C/C(=O)c2ccc(C(=O)O)s2)cc1OC | x | x | x | x | x | 5.62µM*
CC(NO)C(C)(C)NO (configuration not stated) | -8.7% | 2.6% | -24.9% | 1.5 | 12.9% | 22.4µM*!
CC[n+]1c(/C=C2\Sc3ccccc3N2C)ccc2cccc(C)c21 | -36.9% | 28.2µM* | u | 0.0 | u | 44.7µM*
COC(=O)c1[nH]c2ccc(C)cc2c1NC(=O)C(C)N1CCCC(C)(C)C1 (configuration not stated) | x | x | x | x | x | -16.7%
CCCn1c(N)c(N(CCOC)C(=O)c2cccnc2OCC)c(=O)[nH]c1=O | x | x | x | x | x | 15.8µM*
COc1ccc(/C=N/Nc2cc(C)nc(N3CCOCC3)n2)cc1 | 7.3% | u | -21.8% | 9.7 | 2.5% | -24.2%
O=C(CN1CCN(c2ccccc2F)CC1)NC(=O)NCc1ccco1 | u | 31.6µM* | -10.8% | -18.0 | u | u
O=[N+]([O-])c1ccc(Cn2cc(-c3cccc(C(F)(F)F)c3)nn2)cc1 | u | -4.2% | -8.7% | 14.3 | 89.1µM* | -16.8%
CSc1ccc(/C=N/Nc2cccc(Cl)c2)cc1 | x | x | x | x | x | 1.41µM*
